Compounds with a hit are over-represented: about 2.8% of the library has one in this group of screens.
HIV Env fusion: inhibitors of HIV Env-mediated cell fusion; inhibition, % at 12.3 µM; HeLa-JRFL Env/CEM21 cell fusion, luciferase; hit rate 1.1% among 360,000; AID 651610;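 active = mean replicate inhibition score of at least 50 and every replicate individually at or above 50; inconclusive = only one of the two criteria met; inactive = mean below 50 and not all replicates reaching 50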;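 also: 0% = plate neutral controls and 100% = maraviroc near 300 nM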
EBV LMP1 NFkB: Epstein-Barr LMP1 NF-kappaB reporter inhibition; LMP1-induced NF-kappaB luciferase reporter cells, luminescence; inhibition, % at 12.5 µM; hit rate 0.69% among 350,000; AID 504558; in the data active = inhibition above about 41%; inconclusive = no clear call, values can overlap the other calls;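 also: 0% = neutral control wells and 100% = reference inhibitor control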
PAX8 reporter: lowers PAX8-driven luciferase in RMG-I cells | RMG-I TPO-luciferase reporter, SteadyGlo, 24 h | inhibition, % at 12.6 µM | hit rate 1.2% among 360,000;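 active = mean replicate inhibition at least 60% with every replicate also reaching 60%; inconclusive = only one of the two criteria is met; inactive = mean below 60% and not all replicates reaching 60%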;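 also: luciferase light reporting Pax8 driven TPO promoter activity; plate controls were median of neutral control wells for no effect and mitoxantrone controls for full effect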
NSD2 inh: NSD2 (human) methyltransferase inhibition; NSD2 peptide methylation, AlphaScreen, 120 min; inhibition, % at 12.5 µM; hit rate 0.54% among 310,000; AID 743445; in the data active = inhibition above about 50%
Target sequence (O96028 whole entry, looked up): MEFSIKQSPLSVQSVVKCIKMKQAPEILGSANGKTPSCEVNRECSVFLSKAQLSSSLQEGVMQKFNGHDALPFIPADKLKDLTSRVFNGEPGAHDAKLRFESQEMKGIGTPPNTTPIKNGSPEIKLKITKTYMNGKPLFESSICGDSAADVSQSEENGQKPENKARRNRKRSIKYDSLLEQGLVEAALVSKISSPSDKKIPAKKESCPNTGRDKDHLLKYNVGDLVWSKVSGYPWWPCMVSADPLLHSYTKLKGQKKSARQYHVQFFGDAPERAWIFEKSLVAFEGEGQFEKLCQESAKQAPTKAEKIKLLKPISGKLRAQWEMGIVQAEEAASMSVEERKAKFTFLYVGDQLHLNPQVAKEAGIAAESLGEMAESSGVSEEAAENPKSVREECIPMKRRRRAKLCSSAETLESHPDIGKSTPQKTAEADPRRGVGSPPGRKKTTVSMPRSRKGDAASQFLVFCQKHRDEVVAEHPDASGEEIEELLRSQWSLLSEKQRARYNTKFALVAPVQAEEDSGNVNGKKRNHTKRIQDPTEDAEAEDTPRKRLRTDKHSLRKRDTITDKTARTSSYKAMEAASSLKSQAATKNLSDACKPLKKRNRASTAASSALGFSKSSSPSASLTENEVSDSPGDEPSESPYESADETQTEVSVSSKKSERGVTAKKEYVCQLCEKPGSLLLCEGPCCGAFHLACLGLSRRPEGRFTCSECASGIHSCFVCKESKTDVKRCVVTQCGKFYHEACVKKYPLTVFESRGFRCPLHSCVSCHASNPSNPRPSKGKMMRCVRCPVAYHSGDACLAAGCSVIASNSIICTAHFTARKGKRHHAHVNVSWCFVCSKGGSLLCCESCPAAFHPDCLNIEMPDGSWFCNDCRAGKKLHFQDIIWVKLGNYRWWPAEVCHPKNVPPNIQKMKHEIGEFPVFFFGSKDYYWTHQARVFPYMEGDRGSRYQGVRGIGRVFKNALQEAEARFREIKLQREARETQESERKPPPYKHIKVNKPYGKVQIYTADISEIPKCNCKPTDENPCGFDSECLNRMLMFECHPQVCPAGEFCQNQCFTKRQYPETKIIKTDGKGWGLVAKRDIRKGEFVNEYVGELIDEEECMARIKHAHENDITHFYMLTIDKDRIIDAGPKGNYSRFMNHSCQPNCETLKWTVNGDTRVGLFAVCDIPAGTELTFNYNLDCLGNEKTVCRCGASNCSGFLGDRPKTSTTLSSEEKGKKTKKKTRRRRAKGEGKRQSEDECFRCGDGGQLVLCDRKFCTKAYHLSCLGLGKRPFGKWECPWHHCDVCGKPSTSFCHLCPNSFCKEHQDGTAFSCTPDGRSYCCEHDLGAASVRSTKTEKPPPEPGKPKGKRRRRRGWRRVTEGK
Shn3 3UTR inh: reduces Shn3 3'UTR luciferase signal in osteoblasts. inhibition, % at 12.5 µM. Clone20 osteoblast Shn3 3'UTR firefly luciferase, 24 h. hit rate 0.52% among 360,000. AID 588674;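 active = mean inhibition of at least 75% with every replicate also reaching 75%; inconclusive = mean inhibition at least 75% but some replicate below; inactive = mean inhibition below 75%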;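 also: 0% = median of neutral control wells and 100% = pilot-screen positive control compound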
Glyco luc inh: N-linked glycosylation inhibition; D54 ERlucT glycosylation luciferase reporter, 24 h; percent of 100 nM tunicamycin response; reporter increase, % at 12.5 µM; hit rate 0.23% among 360,000;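 active = mean luciferase reporter signal, scaled so untreated is 0 and the glycosylation-blocking control 100, at or above a set limit in every replicate; inconclusive = mean reaches the limit but not every replicate does; inactive = mean below the limit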;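 also: luciferase carries N-glycosylation sites so blocking glycosylation raises the light; 0% = median of neutral control wells and 100% = median of 100 nM tunicamycin wells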
An asterisk follows results filed as active; ? = inconclusive; / = no result shown; [ ] = another dose, or the depositor's remark.

SMILES	HIV Env fusion	EBV LMP1 NFkB	PAX8 reporter	NSD2 inh	Shn3 3UTR inh	Glyco luc inh
CC(SCc1ccccc1)C(=O)N/N=C/c1cc2c(cc1Br)OCO2 (stereo not drawn)	88.4*	-1.3	7.4	3.8	-5.4	-1.4
O=C(C[C@H]1CC[C@H](NS(=O)(=O)c2ccccc2)[C@H](CO)O1)NCc1ccc(Cl)c(Cl)c1	-9.7[16.7 µM]	/	16.9	/	/	/
CC=Cc1ccc2n(c1=O)C[C@H]1[C@H](CO)[C@@H](C(=O)NC3CCC3)N(CC)[C@@H]21 (mixture of isomers)	/	/	86.9*	/	/	/
CCCC#Cc1ccc2c(c1)[C@@H]1[C@@H](CCN1S(=O)(=O)c1cccc(F)c1)[C@@H](CO)N2C	/	/	66.6*	/	/	/
COc1ccc(CNCCC(c2ccc(OC(C)C)cc2)c2ccccc2OC)cc1 (stereo not drawn)	?	16.3	68.3*	2.4	96.5*	-15.1
COc1ccccc1S(=O)(=O)N(C)C[C@@H]1OCc2ccccc2-c2c(n(C)c3ccccc23)C(=O)N([C@@H](C)CO)C[C@H]1C	22.3[16.7 µM]	/	69.2*	/	/	/
Cc1cnc(C)c(Nc2nc(C(N)Cc3ccc(C(F)(F)F)cc3)cs2)n1 (stereo not drawn)	106.4*	/	9.1	1.4	47.8	-5.0
Cc1cc(N/N=C/c2ccc(O)c(C)c2O)nc(-c2ccccc2O)n1	-35.7	-20.6	97.2*	-6.4	84.7	-17.4
Cc1cccc(N=Nc2ccc(O)c3ncccc23)c1	30.6	52.4*	52.5	6.8	87.4*	-13.9
CCOc1ccc(OCC(O)CNC2CCN(Cc3ccccc3)CC2)cc1 (stereo not drawn)	2.0	0.0	19.5	6.7	-10.1	-3.5
COCCNC(=O)[C@H]1[C@H](CO)[C@H]2Cn3c(ccc(C4=CCCCC4)c3=O)[C@@H]1N2C(=O)C1CCCC1	/	/	-7.9	/	/	/
COC(=O)[C@@]12C[C@@H](CC(=O)NCc3ccc(OC)c(OC)c3)C(=O)N(CCc3ccc(OC)c(OC)c3)C1=CCC(C)(C)C2	67.1*	/	2.1	/	/	/
CC(C)CC#Cc1ccc([C@@H]2[C@@H](CO)N3CCCCN(S(=O)(=O)Cc4ccccc4)C[C@@H]23)cc1	/	/	-20.6	/	/	/
Cc1cccc(CNc2ncnc3ccc(-c4ccc5c(c4)OCCO5)cc23)c1	80.3*	-15.1	80.2*	/	8.1	-2.6
CCCCCCCCN1C(=O)[C@H](CC(=O)NCc2ccc(OC)c(OC)c2)C[C@@]2(C(=O)OC)CC(C)(C)CC=C12	45.7	/	9.9	/	/	/
CO[C@@H]1CN(C)C(=O)c2ccc(NC(=O)C3CCCC3)cc2OC[C@H](C)N(C(=O)CC2CC2)C[C@H]1C	-1.5[16.7 µM]	/	-4.1	/	/	/
COc1cccc(/C=N/NC(=O)c2ccc(N3CCCC3=O)cc2)c1	-96.5	10.5	96.3*	0.5	5.0	23.8
CN(C)CC(=O)N1[C@H](CO)[C@@H](c2ccc(C#CC3CC3)cc2)[C@@H]1C#N	-3.8[16.7 µM]	/	12.8	/	/	/
CCCNC(=O)N(C)C[C@H]1Oc2ncc(C#CC3(O)CCCC3)cc2C(=O)N([C@@H](C)CO)C[C@@H]1C	5.7[16.7 µM]	/	-9.4	/	/	/
CCCNC(=O)C[C@@H]1CC[C@@H]2[C@H](COc3ccc(NC(=O)Nc4ccccc4F)cc3C(=O)N2C)O1	14.4[16.7 µM]	/	8.1	/	/	/
C[C@H](CO)N1C[C@H](C)[C@@H](CN(C)Cc2ccncc2)Oc2ncc(C3=CCCCC3)cc2C1=O	5.6[16.7 µM]	/	/	/	/	/
COc1ccccc1NS(=O)(=O)c1cccc(C(=O)NC2CCN(Cc3ccccc3)CC2)c1	/	31.9	/	-5.5	86.7*	-1.7
O=S(=O)(/N=S1\CC=CCN1S(=O)(=O)c1ccccc1)c1ccccc1 (stereo not drawn)	-0.3	-4.5	13.2	-1.9	93.5*	-7.5
CC(Oc1ccc(Br)cc1)C(=O)Nc1ccncc1 (stereo not drawn)	20.1	2.3	-8.1	-0.7	44.2	-3.1
Cc1cc(=O)[nH]c(N=N/C(=N/Nc2ccccc2C)c2ccccc2)n1	/	50.5*	/	2.0	20.5	-5.3
Cc1nnc(N2CCCC(C(=O)NCc3ccccc3F)C2)c2nn(-c3ccccc3)c(C)c12 (stereo not drawn)	20.0	9.8	36.2	-2.1	15.8	0.6
